Experimental findings from PubChem BioAssay are described below.

Activity calls are given as the source filed them.

The nature of assay [1]: optical density shifts of acrAB sulA E. coli – strain DRC41, OD650, 48 h, E. coli filamentation inducer project, primary screen (AID 1152).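 Also: E. coli MC1000 strain DRC41 lacking acrAB efflux pump and sulA.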 Conditions: higher = more signal, called active from +8 up or from −8 down.
Assay [2] can be described thus: probe aLefty1 binding on compound microarray – biochemical, small-molecule microarray, 635/667 nm fluorescence, primary screen (AID 1153).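 Also: score merges spot fluorescence with signal-to-noise ratio from the scanned slide images.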 Conditions: higher = more signal.
A short description of assay [3]: plasmodial surface anion channel blockers, osmotic lysis – cell-based, P. falciparum Indochina, OD700, 1 h, primary screen (AID 1154). As to conditions: P. falciparum Indochina infected RBC osmotic lysis, higher = more signal, called active from +8 up or from −8 down.
Assay [4] is described as follows: plasmodial surface anion channel blockers, osmotic lysis – cell-based, P. falciparum Indochina, OD700, 2 h, primary screen (AID 1155).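 Also: lysis reports solute entry through the parasite surface anion channel PSAC.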 As to conditions: P. falciparum Indochina infected erythrocytes, higher = more signal, called active from +8 up or from −8 down.
Assay [5] is described as follows: changes in parasitized red cell lysis, either direction – P. falciparum Indochina, OD700, 3 h, PSAC antagonist project, primary screen (AID 1156). As to conditions: P. falciparum-infected erythrocytes, osmotic lysis, higher = more signal, called active from +8 up or from −8 down.
Assay [6] can be described thus: plasmodial surface anion channel blockers, osmotic lysis – cell-based, P. falciparum Indochina, OD700, 18 h, primary screen (AID 1157). Conditions: P. falciparum Indochina infected erythrocytes, osmotic lysis OD700, 18 h; higher = more signal, called active from +8 up or from −8 down.
Assay [7] is described as follows: S6 kinase pathway phospho-S6 level changes – cell-based, A549, cytoblot, luminescence, serum-stimulated, primary screen (AID 1158).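 Also: serum-stimulated A549 lung adenocarcinoma cells; signal is phosphorylated S6 detected by cytoblot immunostaining with HRP secondary.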 As to conditions: 5 h, higher = more signal.
The target of assay [8] is NADPH oxidase 2 (Homo sapiens) (UniProt P04839). Briefly: compounds shifting NOX2 Amplex Red fluorescence – cell-based, HEK293-NOX2, PMA-stimulated, NOX inhibitor project, primary screen (AID 1159). Also: test concentration not given here. As to conditions: 45 min, higher = more signal, called active from +8 up or from −8 down.
Assay [9] addresses NADPH oxidase 4 (Homo sapiens) (UniProt Q9NPH5). Kind of assay: compounds shifting NOX4 Amplex Red fluorescence – cell-based, HEK293-NOX4, tetracycline-induced, NOX inhibitor project, primary screen (AID 1160). As to conditions: HEK293-NOX4, Amplex Red H2O2 fluorescence, 45 min; higher = more signal, called active from +8 up or from −8 down.
Assay [10] deals with NADPH oxidase 5 (Homo sapiens) (UniProt Q96PH1). Briefly: compounds shifting NOX5 Amplex Red fluorescence – cell-based, HEK293-NOX5, NOX inhibitor project, primary screen (AID 1161). As to conditions: HEK293-NOX5, ionomycin, 45 min, higher = more signal.
Sequence of NADPH oxidase 5 (Homo sapiens) (Q96PH1 whole entry, looked up): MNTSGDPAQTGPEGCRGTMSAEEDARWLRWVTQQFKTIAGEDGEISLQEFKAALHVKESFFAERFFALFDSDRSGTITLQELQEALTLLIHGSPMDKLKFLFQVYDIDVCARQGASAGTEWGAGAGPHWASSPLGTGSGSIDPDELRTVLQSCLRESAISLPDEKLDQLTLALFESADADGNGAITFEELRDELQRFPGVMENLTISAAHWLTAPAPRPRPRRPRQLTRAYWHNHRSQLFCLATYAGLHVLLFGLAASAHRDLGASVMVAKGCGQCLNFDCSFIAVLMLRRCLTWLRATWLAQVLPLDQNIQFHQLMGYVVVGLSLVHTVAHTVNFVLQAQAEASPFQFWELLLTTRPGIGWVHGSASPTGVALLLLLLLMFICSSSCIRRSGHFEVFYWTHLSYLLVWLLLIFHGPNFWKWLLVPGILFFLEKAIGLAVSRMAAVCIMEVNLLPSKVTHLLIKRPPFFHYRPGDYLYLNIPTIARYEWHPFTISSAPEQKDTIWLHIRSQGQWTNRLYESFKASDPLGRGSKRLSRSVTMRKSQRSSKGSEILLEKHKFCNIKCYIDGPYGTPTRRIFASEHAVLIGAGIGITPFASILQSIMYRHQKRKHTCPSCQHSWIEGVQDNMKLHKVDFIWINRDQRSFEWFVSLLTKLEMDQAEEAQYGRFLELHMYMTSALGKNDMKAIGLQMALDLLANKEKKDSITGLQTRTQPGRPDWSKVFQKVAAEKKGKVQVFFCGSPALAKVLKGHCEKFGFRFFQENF

Sequence of NADPH oxidase 4 (Homo sapiens) (Q9NPH5 whole entry, looked up): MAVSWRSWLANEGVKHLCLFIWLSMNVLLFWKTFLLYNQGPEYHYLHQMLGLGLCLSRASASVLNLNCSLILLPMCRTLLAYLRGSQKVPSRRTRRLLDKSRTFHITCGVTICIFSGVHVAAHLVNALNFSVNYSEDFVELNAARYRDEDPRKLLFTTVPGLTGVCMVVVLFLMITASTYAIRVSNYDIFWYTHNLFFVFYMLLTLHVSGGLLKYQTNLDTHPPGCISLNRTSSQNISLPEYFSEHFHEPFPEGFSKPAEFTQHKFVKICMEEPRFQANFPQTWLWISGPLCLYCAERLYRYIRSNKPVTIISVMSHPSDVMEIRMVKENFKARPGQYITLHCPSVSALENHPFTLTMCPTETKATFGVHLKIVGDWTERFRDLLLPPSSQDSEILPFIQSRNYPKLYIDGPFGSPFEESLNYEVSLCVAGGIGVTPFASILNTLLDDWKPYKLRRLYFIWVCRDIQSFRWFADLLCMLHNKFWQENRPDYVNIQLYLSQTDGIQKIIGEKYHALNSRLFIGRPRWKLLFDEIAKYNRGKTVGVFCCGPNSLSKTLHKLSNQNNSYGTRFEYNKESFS
Sequence of NADPH oxidase 2 (Homo sapiens) (P04839 whole entry, looked up): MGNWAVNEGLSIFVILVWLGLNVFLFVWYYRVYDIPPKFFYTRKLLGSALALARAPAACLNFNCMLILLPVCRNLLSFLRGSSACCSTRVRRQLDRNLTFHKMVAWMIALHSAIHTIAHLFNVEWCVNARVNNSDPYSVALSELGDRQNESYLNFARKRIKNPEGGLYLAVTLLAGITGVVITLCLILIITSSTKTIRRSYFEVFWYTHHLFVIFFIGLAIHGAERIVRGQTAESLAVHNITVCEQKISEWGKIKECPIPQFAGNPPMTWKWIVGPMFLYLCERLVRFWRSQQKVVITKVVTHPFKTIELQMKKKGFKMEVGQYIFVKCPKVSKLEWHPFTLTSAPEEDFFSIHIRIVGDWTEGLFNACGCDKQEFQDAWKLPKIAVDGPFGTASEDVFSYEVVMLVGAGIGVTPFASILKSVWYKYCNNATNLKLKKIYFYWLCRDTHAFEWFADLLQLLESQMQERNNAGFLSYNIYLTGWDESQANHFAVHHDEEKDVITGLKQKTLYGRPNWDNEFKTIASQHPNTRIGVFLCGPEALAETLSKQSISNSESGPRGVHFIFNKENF

For the compound `[N-]=[N+]=NCc1ccccc1C[C@]1(C(=O)O)N=C(c2ccc(OCCCO)cc2)O[C@H]1c1ccccc1CN=[N+]=[N-]`, the z-score in [1] was -0.813 (inactive); in assay [3] it was 21.5 (active); in assay [4], 3.96 (inactive); in [5] it was 0.649 (inactive); in assay [6], 0.321 (inactive); in assay [7], -0.591. Moreover, the z-score is -0.331 (inactive) in assay [8], 1.11 (inactive) in assay [9] and 2.29 in assay [10]. Moreover, in assay [2], the composite z-score stood at 0.222.

Regarding `COCCOC(=O)N1C(=O)[C@@]2(c3cc(C#CCNC(N)=O)ccc31)[C@H](c1ccc(O)cc1)N1[C@H](c3ccccc3)[C@H](c3ccccc3)OC(=O)[C@H]1[C@@H]2C(=O)Nc1nc2ccccc2s1`, the z-score in [1] was 3.62 (inactive); in assay [3] it was 1.13 (inactive); in assay [4], -0.361 (inactive); in assay [5], 0.284 (inactive); in assay [6], -0.0972 (inactive); in [7], 2.46. The z-score in assay [8] was 0.806 (inactive); in assay [9], 0.969 (inactive); in assay [10], 1.33. In addition, the composite z-score in [2] came out at 0.144.

Regarding `O=c1oc(-c2ccccc2)nc2cc(Br)ccc12`, the z-score in [1] is 0.311 (inactive); in [3], 3.27 (inactive); in assay [4] it was 0.635 (inactive); in assay [5], -1.02 (inactive); in assay [6], 0.845 (inactive); in assay [7], -0.29. The z-score in assay [8] is 0.377 (inactive); in assay [9], -0.138 (inactive); in assay [10] it was -0.291. Moreover, the composite z-score in assay [2] is -0.0099.

`COCCOC(=O)N1C(=O)[C@@]2(c3cc(C#CC4=CCCCC4)ccc31)[C@H](C(=O)N1CCc3cc(OC)c(OC)cc3C1)[C@H]1C(=O)O[C@H](c3ccccc3)[C@H](c3ccccc3)N1[C@@H]2c1ccccc1OCCO`: the z-score was 0.585 (inactive) in assay [1]; 2.4 (inactive) in assay [3]; 0.876 (inactive) in assay [4]; 0.827 (inactive) in assay [5]; 0.703 (inactive) in [6]; -0.113 in assay [7]. The z-score in [8] is 1.72 (inactive); in [9], 0.58 (inactive); in assay [10], 1.99. In [2], this compound gave a composite z-score of -0.012.

Regarding `COC(=O)[C@@]1(Cc2ccccc2)[C@H]2c3cc(C(=O)N(C)C)n(Cc4c(-c5ccccc5)noc4C)c3C[C@H]2CN1C(=O)c1ccccc1`, the z-score in assay [1] was -2.11 (inactive); in assay [3], 2.98 (inactive); in assay [4] it was 1.2 (inactive); in assay [5], 0.57 (inactive); in [6] it was 1.11 (inactive); in assay [7] it was -0.505. Moreover, the values for the z-score in assay [8], in assay [9] and in assay [10] were 0.931 (inactive), 1.32 (inactive) and 1.1, respectively. Further, the composite z-score in assay [2] came to 0.324.

Consider `O=C1O[C@@H](c2ccccc2)[C@@H](c2ccccc2)N2[C@@H](c3ccc(OCCO)cc3)[C@]3(C(=O)Nc4ccc(C#CC5=CCCCC5)cc43)[C@@H](C(=O)O)[C@H]12`, for which the z-score was -0.584 (inactive) in assay [1]; -3.36 (inactive) in [3]; -1.76 (inactive) in assay [4]; -10.6 (active) in assay [5]; -0.957 (inactive) in [6]; -0.106 in [7]. The figures for the z-score in assay [8], in assay [9] and in [10] were 1.67 (inactive), -1.08 (inactive) and -0.216, respectively. The same compound showed a composite z-score in assay [2] of -0.0827.

Regarding `NCCCCCCNC(=O)[C@H]1C[C@H]2C(=O)NCC(=O)N2[C@H]1c1cccc(OCCO)c1`, the z-score was 1.17 (inactive) in [1]; 1.68 (inactive) in assay [3]; -0.0225 (inactive) in assay [4]; -1.63 (inactive) in [5]; 0.202 (inactive) in assay [6]; 0.384 in [7]. The z-score in assay [8] was 0.719 (inactive); in assay [9] it was 0.513 (inactive); in assay [10], 1.36. For the same compound, the composite z-score in assay [2] is 0.119.

In the case of `CC=CC(O)C1C=CC2C(=O)N(c3ccccc3)C(=O)C2N1Nc1ccc(C(C)C)cc1` (stereo not given), the z-score in assay [1] was -1.63 (inactive); in assay [3], 20.2 (active); in assay [4], 7.4 (inactive); in assay [5], 1.39 (inactive); in assay [6], 1.68 (inactive); in assay [7], -0.521. Further, the z-score was -0.68 (inactive) in assay [8], -3.67 (inactive) in [9] and -4.2 in assay [10]. In addition, the composite z-score in [2] is 0.424.

Consider `CCCNC(=O)[C@@H]1c2ccccc2C(=O)N(Cc2ccccc2)[C@H]1c1ccc(CO)cc1`, for which the z-score in assay [1] was -0.731 (inactive); in [3], 1.36 (inactive); in assay [4] it was -0.325 (inactive); in assay [5], 1.41 (inactive); in assay [6], 0.0842 (inactive); in [7] it was 0.0533. Moreover, the z-score in assay [8] was -0.802 (inactive); in assay [9] it was -1.63 (inactive); in [10], -2.53. In assay [2], this compound registered a composite z-score of -0.0508.

As to `CC(C)OC(=O)CC(=O)CC(O)c1ccc(C#N)cc1` (stereo not given), the z-score in assay [1] was 0.567 (inactive); in assay [3], 1.96 (inactive); in [4], -0.344 (inactive); in [5], -0.745 (inactive); in [6] it was -1.79 (inactive); in assay [7] it was 1.02. In addition, the z-score in assay [8] was 0.574 (inactive); in assay [9], -0.518 (inactive); in assay [10], -0.252. Moreover, the composite z-score in assay [2] was determined as 0.213.

For the compound `Cc1ccc(S[C@]2(C(=O)NC3CC3)CC(=O)N(Cc3ccccc3)[C@@H]2c2ccc(CO)cc2)cc1`, the z-score was -0.485 (inactive) in [1]; 1.28 (inactive) in assay [3]; 0.216 (inactive) in [4]; -0.552 (inactive) in assay [5]; -0.331 (inactive) in assay [6]; 0.0262 in [7]. Besides, the values for the z-score in assay [8], in assay [9] and in assay [10] were -0.106 (inactive), 1.09 (inactive) and 0.997, respectively. The same compound displayed a composite z-score in [2] of 0.106.
